Here are results for nine compounds from PubChem BioAssay (NCI).

This is part of a sample that, as a whole, favours compounds with a hit. Of some 83,000 tested, about 20% had one in any assay.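 Activity criterion: percent growth below 10, measured after cells in 96-well plates were exposed to a single compound concentration for 48 hours.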 Values without a mark were called inactive. Activity calls are given as the source filed them. Where a SMILES comes first, the peptide text is derived from it. The star is where a group is joined. Trt = c1ccc(C(c2ccccc2)(c2ccccc2)*)cc1; Cbz = O=C(OCc1ccccc1)*

Test systems include HCT-15 colon; HT29 colon; SNB-75 CNS; U251 CNS; UACC-62 melanoma; LOX IMVI melanoma; SK-MEL-28 melanoma; SK-MEL-2 melanoma; EKVX NSCLC; SN12C renal; UO-31 renal; TK-10 renal; ACHN renal; CAKI-1 renal; A498 renal; CCRF-CEM leukemia; MOLT-4 leukemia; SNB-19 CNS; SK-MEL-5 melanoma; PC-3 prostate.
Common to all, as to assay: NCI-60 one-dose screen, 48 h (100 = growth as untreated, 0 = no growth, -100 = all killed)
Holding throughout (settings): 10 µM unless noted

`COC(=O)C(CSC(c1ccccc1)(c1ccccc1)c1ccccc1)NC(=O)C(CC(N)=O)NC(=O)OCc1ccccc1` (stereo not drawn) (Cbz-Asn-Cys(Trt)-OMe; configuration not given here): the growth in the test with HCT-15 colon is 13.7%; in the test with HT29 colon, 33.7%; with SNB-75 CNS it was 20.3%; in the test on U251 CNS, 50.2%; in the test with UACC-62 melanoma, -11.7% (active); with LOX IMVI melanoma, -12% (active). Also, the growth in the test with SK-MEL-28 melanoma is 24.4%; with SK-MEL-2 melanoma it was -23% (active); with EKVX NSCLC, 36.6%; in the test with SN12C renal it was 29.2%; with UO-31 renal it was 58.4%; in the test on TK-10 renal it was 48.4%. The growth in the test with ACHN renal is 28.3%; with CAKI-1 renal it was 44.3%; with A498 renal, 21.1%; in the test with CCRF-CEM leukemia it was 40.3%; in the test on MOLT-4 leukemia it was 3.12% (active).
With `N#CSCc1c(Cl)cccc1Cl`, the growth is 14.6% in the test on HCT-15 colon; 12% with HT29 colon; 96.4% in the test on SNB-75 CNS; 90.2% in the test with SNB-19 CNS; 91.8% in the test on U251 CNS; 88.5% in the test with UACC-62 melanoma. Besides, the growth in the test on LOX IMVI melanoma is 49.9%; with SK-MEL-28 melanoma it was 56.2%; with SK-MEL-2 melanoma, 102%; with EKVX NSCLC, 103%; in the test with UO-31 renal, 40.2%; in the test with TK-10 renal, 101%. The growth in the test with ACHN renal is 49.9%; with CAKI-1 renal, 47.7%; in the test with CCRF-CEM leukemia, 44.1%.
`Oc1ccc(/C=N/NC(=S)Nc2ccccc2)nc1`: the growth with HCT-15 colon is 24.8%; in the test on HT29 colon it was 34.6%; with SNB-75 CNS, 31.4%; in the test on SNB-19 CNS, 42%; with U251 CNS, 14.7%; with UACC-62 melanoma, -9.22% (active). Moreover, the growth with SK-MEL-2 melanoma was 11.8%; in the test on EKVX NSCLC, 32.6%; with SN12C renal, 20.2%; in the test on UO-31 renal, -2.11% (active); in the test with TK-10 renal it was 31.2%; in the test on ACHN renal it was 12.3%. Also, the growth with CAKI-1 renal is 7.96% (active); with CCRF-CEM leukemia, 6.28% (active); in the test on MOLT-4 leukemia, -35.2% (active).
With `CN(Cc1cnc2nc(N)nc(N)c2n1)c1ccc(C(=O)NC(CCC(=O)O)C(=O)O)cc1` (configuration not stated), the growth in the test with HCT-15 colon was 26.4%; with HT29 colon, 27.6%; in the test on SNB-75 CNS it was 59.6%; with SNB-19 CNS, 47.2%; in the test with U251 CNS, 35.7%; in the test with SK-MEL-5 melanoma, 23.3%. Moreover, the growth with UACC-62 melanoma was 21.2%; with LOX IMVI melanoma it was 13.2%; in the test on SK-MEL-2 melanoma, 79.6%; in the test with EKVX NSCLC, 70.9%; in the test with SN12C renal, 26.9%; in the test with UO-31 renal it was 9.25% (active). Besides, the growth in the test on TK-10 renal is 58.8%; with ACHN renal, 26.8%; in the test with CAKI-1 renal, 22.2%; with A498 renal, 35.4%; in the test on CCRF-CEM leukemia it was 28.8%; with MOLT-4 leukemia it was 24.4%.
As to `CCOC(=O)c1c(C)[nH]c(CO)c1C`, the growth in the test with HCT-15 colon was 106%; in the test with HT29 colon, 96.4%; in the test with SNB-75 CNS, 101%; in the test with SNB-19 CNS, 98.4%; in the test on U251 CNS it was 99%; in the test on SK-MEL-5 melanoma, 99.1%. Further, the growth in the test with UACC-62 melanoma is 93.4%; in the test on LOX IMVI melanoma, 101%; with SK-MEL-2 melanoma it was 101%; in the test with EKVX NSCLC, 79.1%; with SN12C renal, 95.2%; in the test on UO-31 renal, 92.5%. The growth with TK-10 renal was 106%; with ACHN renal it was 107%; in the test with CAKI-1 renal, 101%; in the test with CCRF-CEM leukemia, 98.2%; in the test on MOLT-4 leukemia it was 96.6%.
`Cn1c2ccccc2c2nnc(N/N=C/c3ccccn3)nc21`: the growth in the test on HCT-15 colon is 27.6%; with HT29 colon, 37%; in the test with SNB-75 CNS, 31%; in the test with SNB-19 CNS, 26.1%; with U251 CNS, 14.2%; with SK-MEL-5 melanoma it was -44.1% (active). Also, the growth is -6.2% (active) in the test on UACC-62 melanoma; 1.32% (active) in the test on LOX IMVI melanoma; 18.5% in the test with SK-MEL-28 melanoma; 51.3% in the test on SK-MEL-2 melanoma; -11.9% (active) in the test with EKVX NSCLC; 4.82% (active) in the test on UO-31 renal. The growth was -18.9% (active) in the test on TK-10 renal; -4.67% (active) with ACHN renal; -21.1% (active) in the test on CAKI-1 renal; -37.2% (active) with CCRF-CEM leukemia; -21.7% (active) with MOLT-4 leukemia.
Turning to `O=C1C=CC(=O)N1C1c2ccccc2-c2ccccc21`, the growth with HCT-15 colon was 61.6%; in the test on SNB-75 CNS it was 74.9%; in the test with SNB-19 CNS, 105%; in the test with U251 CNS, 92.8%; in the test on PC-3 prostate, 94.1%; in the test with UACC-62 melanoma, 102%. Further, the growth in the test on LOX IMVI melanoma was 93.9%; in the test on SK-MEL-28 melanoma it was 104%; in the test on SK-MEL-2 melanoma, 100%; with EKVX NSCLC, 105%; in the test with SN12C renal, 94.2%; in the test on UO-31 renal it was 75.5%. The growth with TK-10 renal was 51.4%; in the test on ACHN renal it was 57.8%; with CAKI-1 renal it was 55.7%; in the test on A498 renal it was 93.8%; in the test with CCRF-CEM leukemia, 30.4%; with MOLT-4 leukemia, 33.8%.
Consider `CN(C)c1ccc(/C=N/N=C(\C#N)[S][Sn]([Cl])([c]2ccccc2)[c]2ccccc2)cc1`, for which the growth in the test with HCT-15 colon was -30.6% (active); with SNB-75 CNS, 8.38% (active); in the test with U251 CNS, 57.3%; with PC-3 prostate, 68.6%; in the test on SK-MEL-5 melanoma it was 37%; in the test on UACC-62 melanoma, 34.7%. For the same compound, the growth is -92.8% (active) in the test on LOX IMVI melanoma; -48.7% (active) in the test on SK-MEL-28 melanoma; 40.3% in the test on SK-MEL-2 melanoma; 44% with EKVX NSCLC; 28.8% in the test on SN12C renal; -0.649% (active) in the test on UO-31 renal. Also, the growth is -24.1% (active) with TK-10 renal; -51% (active) in the test on ACHN renal; 46.4% in the test with CAKI-1 renal; 32% with A498 renal; -20.2% (active) with CCRF-CEM leukemia.
On to `N#CSCC(=O)c1ccc(Cl)cc1`, for which the growth was -19.4% (active) with HT29 colon; 33% in the test with SNB-75 CNS; 81.9% in the test on SNB-19 CNS; 31.9% with U251 CNS; 45.5% with PC-3 prostate; 35.3% with SK-MEL-5 melanoma. Besides, the growth with UACC-62 melanoma is 51.5%; in the test with LOX IMVI melanoma, 12.3%; in the test on SK-MEL-28 melanoma, 73.4%; in the test on SK-MEL-2 melanoma it was 80.8%; in the test with EKVX NSCLC, 82.6%; with SN12C renal it was 33.6%. Also, the growth in the test with UO-31 renal was 28.3%; with TK-10 renal it was 82.7%; in the test with ACHN renal, 52%; in the test with CAKI-1 renal, 31.8%; in the test on CCRF-CEM leukemia, 52.5%; in the test on MOLT-4 leukemia, 65.4%.
